Experimental findings from PubChem BioAssay AID2685 (National Center for Advancing Translational Sciences (NCATS), 2010) are described below.

The structures appear in SMILES notation. The campaign covered roughly 320,000 compounds. About 2,100 (0.66%) were called active. Inconclusive results (about 53%) are left out. The call rests on the fitted dose curve; in most records, active means well fitted inhibition curve with a large enough effect in the signal ratio, with a control signal flat (not every such curve was filed as active); inconclusive means small, poorly fitted or top-dose-only effect, or effect the other way, or a change in a side signal; inactive means flat fitted curve, though single readings scatter; the % refers to the signal ratio. The full list was thinned out, with actives kept by preference.
Potency means the concentration at half of the fitted maximal effect.

This experiment is described as follows: qHTS Assay for Lipid Storage Modulators in Drosophila S3 Cells.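 On cell number change: cells counted by Cell Tracker Red CMTPX staining in the red channel.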 On lipid storage change, negative = inhibition: on the % scale 0 is the no-effect control and ±100 the full control effect. The following applies: BODIPY lipid droplet fluorescence, 18-24 h, cells fed with added oleic acid; cell number change: measured here: cell count max response; series mostly up to 46.1 µM; lipid storage change, negative = inhibition: at the top concentration. The method in brief: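 Drosophila S3 cells got compounds at several concentrations plus oleic acid (400 uM solution). Laser-scanning cytometry with 488 nm excitation read lipid droplets at 500-530 nm and cells at 575-640 nm. Percent activity was relative to 20 uM Triacsin C.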
On the technique in general: Quantitative high-throughput screening tests each substance at several concentrations.
With `COc1cc(C2NC(=O)NC(C)=C2C(C)=O)cc(OC)c1OC` (stereo unspecified), the “lipid storage change, negative = inhibition” value is 11.4% (inactive) and the cell number change came out at 0.318%.
For `CC1CC(C)CN(CCCNC(=O)C2CCCN(c3nnc(N4CCCC4=O)s3)C2)C1` (stereo unspecified), the “lipid storage change, negative = inhibition” value is -2.92% (inactive) and the cell number change turned out to be 2.76%.
For the compound `Cc1ccc(NC(=O)CSc2nnc(CNC(=O)c3ccco3)n2C)cc1`, the result was inactive.
`O=C(/C=C/c1cn(-c2ccccc2)nc1-c1cccnc1)N1CCCC1`: the “lipid storage change, negative = inhibition” value is -13% (inactive) and the cell number change was -19.7%.
For the compound `Cc1cc(C)cc(C(=O)N2CCN=C2SCc2ccc([N+](=O)[O-])cc2)c1`, the Potency is 16.4 µM (active) and the cell number change was 28.4%.
Take `O=C(N/N=C/c1ccccc1Cl)c1cccc(F)c1`: the result was inactive and the cell number change was 0.333%.
The matching figures for `Cn1cnnc1Sc1ccc(C(F)(F)F)cc1[N+](=O)[O-]`: “inactive” and 20.3%.
For `COc1ccc(N2CCN(CC(=O)Nc3cccc(S(=O)(=O)N4CCOCC4)c3)CC2)cc1`, the Potency is 16.4 µM (active) and the cell number change is -21.6%.
Consider `CCc1ccc(NC2=CC(=O)CC(C)(C)C2)cc1`, for which the Potency is 16.4 µM (active) and the cell number change amounted to -10.8%.
`COc1ccc(CC(=O)Nc2cccc(S(=O)(=O)N3CCCCCC3)c2)cc1OC`: the Potency was 20.6 µM (active) and the cell number change was -6.09%.
With `COc1cccc(CN2C(=O)C(C)N(C(=O)c3ccccc3)c3ccccc32)c1` (stereo unspecified), the “lipid storage change, negative = inhibition” value was -3.54% (inactive) and the cell number change was determined as -9.22%.
For `Nc1cc([N+](=O)[O-])ccc1Nc1ccc(O)cc1`, in that order: -0.588% (inactive) and -13.9%.
Consider `Cc1ccc(C(=O)OCC(=O)NCCNC(=O)COC(=O)c2ccc(C)o2)o1`, for which the cell number change is 26.3% and the outcome was “inactive [at 0.0737 µM]”.
With `N/C(=N\OC(=O)/C=C/c1ccccc1)c1ccccn1`, the “lipid storage change, negative = inhibition” value is 2.94% (inactive).
For the compound `CC(C)Nc1ccc(C(CC(N)=O)NC(=O)Cc2ccc(Cl)cc2)cc1[N+](=O)[O-]` (stereo unspecified), the “lipid storage change, negative = inhibition” value was -6.83% (inactive).
`COc1ccc(C2NN=C(c3ccc(C)cc3)S2)cc1` (stereo unspecified): the “lipid storage change, negative = inhibition” value is 2.54% (inactive) and the cell number change is 14.2%.
Turning to `O=C(Nc1c2c(nn1-c1ccc(F)cc1)CS(=O)(=O)C2)c1ccc(S(=O)(=O)N2CCOCC2)cc1`, the compound was classed as inactive and the cell number change was -2.12%.
As for `CCOC(=O)C1CCN(CC(O)COCc2ccc(Cl)cc2)CC1` (stereo unspecified), the Potency was 18.4 µM (active) and the cell number change is 16.5%.
As for `CC(C)CN(CC(C)C)S(=O)(=O)N1CCC(C(=O)NCc2ccco2)CC1`, the “lipid storage change, negative = inhibition” value is 2.25% (inactive) and the cell number change came out at -10.2%.
The matching figures for `COc1cc(OC)cc(C(=O)Nc2ccc(C(=O)c3ccncc3)cc2)c1`: -7.33% (inactive) and 2.59%.
Consider `CC(C)(C)c1nc(SCC(=O)Nc2ccc3c(c2)OCCO3)c2ccccc2n1`, for which the Potency was 18.4 µM (active) and the cell number change was -25.4%.
For `COC(=O)[C@H](CCSC)NC(=O)Nc1ccc(C(C)=O)cc1`, the “lipid storage change, negative = inhibition” value is -13.7% (inactive) and the cell number change worked out at 0.814%.
For the compound `CN(C)S(=O)(=O)c1cccc(NC(=O)COC(=O)CCc2nc3ccccc3s2)c1`, the result was inactive and the cell number change turned out to be 27.2%.
For `Cc1nc2oc3ccc(F)cc3c(=O)c2cc1C(=O)O`, in that order: “inactive” and 9.45%.
For `CCC1(c2ccc(F)cc2)NC(=O)N(CC(=O)N2CCOCC2)C1=O` (stereo unspecified), the “lipid storage change, negative = inhibition” value was -5.08% (inactive) and the cell number change is -2.03%.
The matching figures for `COc1ccc([N+](=O)[O-])cc1NC(=S)NC(C)=O`: -18.5% (inactive) and 0.615%.
In the case of `COc1ccc(C2=NCCn3nc4cc(OC)ccc4c32)cc1`, the “lipid storage change, negative = inhibition” value was 3.18% (inactive) and the cell number change was -20.7%.
As for `Cc1c(N=C/C=C/c2ccccc2)cnn1C`, the “lipid storage change, negative = inhibition” value is -0.162% (inactive) and the cell number change was 0.211%.
Turning to `O=C(Cn1cc([N+](=O)[O-])cn1)Nc1nccs1`, the “lipid storage change, negative = inhibition” value was 3.37% (inactive) and the cell number change is 10.2%.
Consider `Cc1c(OC(C)C(=O)NCc2ccccn2)ccc2c3c(c(=O)oc12)CCC3` (stereo unspecified), for which the Potency was 11.6 µM (active) and the cell number change stood at -27.2%.
Turning to `Cc1cc(NC(=O)c2ccc(S(=O)(=O)N(C)CC3CCCO3)cc2)no1` (stereo unspecified), the compound was classed as inactive.
For the compound `CC1(C)CC2(C)Nc3ccccc3N2C(=S)N1` (stereo unspecified), the “lipid storage change, negative = inhibition” value was 3.67% (inactive) and the cell number change is -13.1%.
For the compound `COc1ccc(S(=O)(=O)N(C)CC(=O)NCc2ccc3c(c2)OCO3)cc1`, the Potency is 2.06 µM (active) and the cell number change stood at 16.1%.
For `CSCCC(NC(=O)c1ccco1)C(=O)N(C)CC(=O)Nc1c(Cl)cccc1Cl` (stereo unspecified), the call was inactive.
As for `O=C(CNc1cccc(S(=O)(=O)N2CCCC2)c1)Nc1ccc(F)c(F)c1`, the outcome was inactive and the cell number change was 2.77%.
Regarding `CC(=O)Nc1nc2cc([N+](=O)[O-])ccc2s1`, the “lipid storage change, negative = inhibition” value is 5.34% (inactive) and the cell number change was -7.82%.
The matching figures for `CCOC(=O)C1CCN(c2nc(-c3ccc(C)cc3)nc3ccccc23)CC1`: 10.1% (inactive) and -12.1%.
Take `CC1(C)O[C@H]2CC(=O)OC[C@@]23C1CC(=O)[C@]1(C)C3CC[C@@]2(C)[C@H](c3ccoc3)OC(=O)[C@H]3O[C@]321` (stereo partly specified): the compound was classed as inactive.
As for `OC1(c2ccccc2F)CCN(Cc2nnc(-c3ccccc3)o2)CC1`, the “lipid storage change, negative = inhibition” value was 29.2% (inactive) and the cell number change was -15%.
The matching figures for `COc1ccc2[nH]cc(CCNS(=O)(=O)c3ccc(F)cc3)c2c1`: -4.21% (inactive) and -14.3%.
`COc1ccc([N+](=O)[O-])cc1NCC(=O)Nc1cc(S(=O)(=O)N2CCCCC2)ccc1C`: the Potency was 16.4 µM (active) and the cell number change turned out to be -23.1%.
Regarding `CC(Oc1cccc(Cl)c1)C(=O)Nc1ccccc1N1CCCCC1` (stereo unspecified), the “lipid storage change, negative = inhibition” value is -4.15% (inactive) and the cell number change is 7.85%.
The matching figures for `COc1ccc([N+](=O)[O-])cc1NC(=O)CSCc1ccccc1`: 2.02% (inactive) and -5.97%.
For `Cc1n[nH]c(C)c1S(=O)(=O)N1CCc2ccccc21`, in that order: 11.4% (inactive) and -2.98%.
Take `CC(C)(C)OC(=O)N/N=C/c1cccc([N+](=O)[O-])c1`: the call was inactive and the cell number change worked out at 14.2%.
In the case of `CCc1cc(=O)oc2c(C)c(OC(C)C(=O)N3CCC[C@@H]3C(=O)O)ccc12` (stereo partly specified), the “lipid storage change, negative = inhibition” value was -7.03% (inactive) and the cell number change came to 15.4%.
